According to the supplement of paper PMC9399229:
Where a name gives a salt, the structure may show the parent alone. Whole data set: some 1,900 compounds, median “relative cell viability (CellTiter-Glo), compound plus cabozantinib, relative to the cabozantinib arm (arm median 1.05; reference not stated)” near 1.1, cut for the lowest 2% near 0.15. This excerpt belongs to a sample that is enriched for the lowest values.

The compounds below were run on Hep3B (assay: relative cell viability (CellTiter-Glo), compound plus cabozantinib, relative to the cabozantinib arm (arm median 1.05; reference not stated) (fraction); higher = more viable cells (less growth inhibition)). Conditions: cabozantinib 2 µM; 4 days.
For COC(=O)N[C@H](C(=O)N1CC2(CC2)C[C@H]1c1nc(-c2ccc3c(c2)C(F)(F)c2cc(-c4ccc5[nH]c([C@@H]6[C@H]7CC[C@H](C7)N6C(=O)[C@@H](NC(=O)OC)C(C)C)nc5c4)ccc2-3)c[nH]1)C(C)C [Ledipasvir (GS5885)], the relative cell viability was 1. For FC(F)(F)c1ccc(CNc2ccc(Cc3c[nH]c4ncc(Cl)cc34)cn2)cn1 [Pexidartinib (PLX3397)], the relative cell viability was 1.07. Work on C[C@H]1COC2=C1C(=O)C(=O)c1c2ccc2c1CCCC2(C)C [Cryptotanshinone] yielded a relative cell viability of 0.918. C=CC(=O)Nc1cccc(Nc2nc(Nc3ccc(N4CCN(C(C)=O)CC4)cc3OC)ncc2C(F)(F)F)c1 was tested, and the relative cell viability was 0.831. With COc1nc(C)cnc1NS(=O)(=O)c1cccnc1-c1ccc(-c2nnco2)cc1 [Zibotentan (ZD4054)] the relative cell viability was 1.22. For C/C(=N\NC(=S)N1CCC1)c1ccccn1, the relative cell viability was 0.0579. CC1=CC(=O)c2ccccc2C1=O [Menadione] gave a relative cell viability of 1.05. CC(=O)Nc1ccccc1 [Acetanilide] gave a relative cell viability of 1.07. CC(C)(C)C(=O)Nc1ccc2c(c1)C(=O)C(=O)c1ccccc1-2 gave a relative cell viability of 0.0959. C[C@H]1O[C@@H](O[C@H]2[C@@H](O)C[C@H](O[C@H]3[C@@H](O)C[C@H](O[C@H]4CC[C@@]5(C)[C@H](CC[C@@H]6[C@@H]5C[C@@H](O)[C@]5(C)[C@@H](C7=CC(=O)OC7)CC[C@]65O)C4)O[C@@H]3C)O[C@@H]2C)C[C@H](O)[C@@H]1O [Digoxin] gave a relative cell viability of 0.0999. In the case of CO[C@H]1C[C@@H]2CC[C@@H](C)[C@@](O)(O2)C(=O)C(=O)N2CCCC[C@H]2C(=O)O[C@H]([C@H](C)C[C@@H]2CC[C@@H](OP(C)(C)=O)[C@H](OC)C2)CC(=O)[C@H](C)/C=C(\C)[C@@H](O)[C@@H](OC)C(=O)[C@H](C)C[C@H](C)/C=C/C=C/C=C/1C [Ridaforolimus (Deforolimus, MK-8669)], the relative cell viability is reported as 1.3. With CN/C(=N\CCSCc1nc[nH]c1C)NC#N [Cimetidine] the relative cell viability was 0.986. COc1cccc2c1C(=O)c1c(O)c3c(c(O)c1C2=O)C[C@@](O)(C(=O)CO)C[C@@H]3O[C@H]1C[C@H](N)[C@H](O[C@@H]2CCCCO2)[C@H](C)O1 [Pirarubicin] showed a relative cell viability of 0.178. COc1cccc2c1C(=O)c1c(O)c3c(c(O)c1C2=O)C[C@@](O)(C(=O)CO)C[C@@H]3O[C@H]1C[C@H](N)[C@H](O)[C@H](C)O1 [Doxorubicin (Adriamycin)] gave a relative cell viability of 0.111. For COc1cccc2c1C(=O)c1c(O)c3c(c(O)c1C2=O)C[C@@](O)(C(C)=O)C[C@@H]3O[C@H]1C[C@H](N)[C@H](O)[C@H](C)O1 [Daunorubicin HCl], the relative cell viability was 0.0514. In the case of COc1cccc2c1C(=O)c1c(O)c3c(c(O)c1C2=O)C[C@@](O)(C(=O)CO)C[C@@H]3O[C@H]1C[C@H](N)[C@@H](O)[C@H](C)O1 [Epirubicin HCl], the relative cell viability is reported as 0.045. Cc1onc(-c2ccccc2Cl)c1C(=O)N[C@@H]1C(=O)N2[C@@H]1SC(C)(C)[C@@H]2C(=O)O [Cloxacillin Sodium] showed a relative cell viability of 1.1. C=C1CC[C@H](O)C/C1=C/C=C1\CCC[C@]2(C)[C@@H]([C@H](C)CCCC(C)(C)O)CC[C@@H]12 [Calcifediol] gave a relative cell viability of 0.993. Compound CC[C@H](C)C[C@H](C)CCCCCCCCC(=O)N[C@H]1C[C@@H](O)[C@@H](NCCN)NC(=O)[C@@H]2[C@@H](O)CCN2C(=O)[C@H]([C@H](O)CCN)NC(=O)[C@H]([C@H](O)[C@@H](O)c2ccc(O)cc2)NC(=O)[C@@H]2C[C@@H](O)CN2C(=O)[C@H]([C@@H](C)O)NC1=O [Caspofungin Acetate] has a relative cell viability of 1.1. Nc1ncnc2n[nH]c(Nc3ccc(F)cc3)c12 gave a relative cell viability of 1.05. For Cc1ccc(NC(=O)c2ccc(CN3CC[C@H](N(C)C)C3)c(C(F)(F)F)c2)cc1Nc1nccc(-c2cncnc2)n1 [Bafetinib (INNO-406)], the relative cell viability was 1.05. Work on Cc1ccc(C(=O)Nc2ccc(CN3CCN(C)CC3)c(C(F)(F)F)c2)cc1C#Cc1cnc2cccnn12 yielded a relative cell viability of 0.127. For Cc1ccc(C(=O)Nc2ccc(CN3CCN(C)CC3)c(C(F)(F)F)c2)cc1C#Cc1cnc2[nH]ncc2c1, the relative cell viability was 0.279. CC(C)(F)C[C@H](N[C@@H](c1ccc(-c2ccc(S(C)(=O)=O)cc2)cc1)C(F)(F)F)C(=O)NC1(C#N)CC1 [Odanacatib (MK-0822)] was tested, and the relative cell viability was 1.15. Work on CN1CCc2c(c3ccccc3n2Cc2ccc(C(=O)NO)cc2)C1 [Tubastatin A HCl] yielded a relative cell viability of 1.01. COc1cc(C(=O)NS(=O)(=O)c2ccccc2C)ccc1Cc1cn(C)c2ccc(NC(=O)OC3CCCC3)cc12 [Zafirlukast] was tested, and the relative cell viability was 0.9. Work on Cn1cc(CNCC2CCN(c3ncc(C(=O)NO)cn3)CC2)c2ccccc21 yielded a relative cell viability of 0.121. CN1CCc2c(c3ccccc3n2Cc2ccc(C(=O)NO)cc2)C1 [Tubastatin A] was tested, and the relative cell viability was 1.16. C[C@H](NCc1ccc(OCc2cccc(F)c2)cc1)C(N)=O [Safinamide Mesylate] showed a relative cell viability of 1.22. For OC[C@H]1O[C@@H](OCCc2ccc(O)cc2)[C@H](O)[C@@H](O)[C@@H]1O [Salidroside], the relative cell viability was 0.974. Work on C[C@H]1O[C@H](O[C@H]2[C@H](O)[C@@H](O)[C@@H](O[C@H]3[C@H](O)[C@@H](O)C(O)O[C@@H]3CO)O[C@@H]2CO)[C@H](O)[C@@H](O)[C@@H]1N[C@H]1C=C(CO)[C@@H](O)[C@H](O)[C@H]1O (stereo partly specified) [Acarbose] yielded a relative cell viability of 1.21. In the case of O=C1c2c(O)ccc(O)c2C(=O)c2c(NCCNCCO)ccc(NCCNCCO)c21 [Mitoxantrone HCl], the relative cell viability is reported as 0.0809. Compound O=C1c2c(O)ccc(O)c2C(=O)c2c(NCCNCCO)ccc(NCCNCCO)c21 [Mitoxantrone] has a relative cell viability of 0.0306. For O=C1c2cccc(O)c2C(=O)c2c(O)cc(CO)cc21 [Aloe-emodin], the relative cell viability was 1.04. COc1cc([C@@H]2c3cc4c(cc3[C@@H](O[C@@H]3O[C@@H]5CO[C@@H](c6cccs6)O[C@H]5[C@H](O)[C@H]3O)[C@H]3COC(=O)[C@H]23)OCO4)cc(OC)c1O [Teniposide] gave a relative cell viability of 0.104. For COc1cc([C@@H]2c3cc4c(cc3[C@@H](O[C@@H]3O[C@@H]5CO[C@@H](C)O[C@H]5[C@H](O)[C@H]3O)[C@H]3COC(=O)[C@H]23)OCO4)cc(OC)c1O [Etoposide], the relative cell viability was 0.923.
